Screening data deposited in PubChem by The Scripps Research Institute Molecular Screening Center.
An excerpt weighted towards active compounds, which were near 2.8% of everything screened.
DAGLB inh: blocks human DAGLB lipase activity. HEK293T DAGLB membrane lysate, EnzChek fluorogenic substrate. inhibition, % at 5.17 µM. hit rate 0.059% among 340,000. AID 504411; in the data active means inhibition above about 34%;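 further: 0% = enzyme with vehicle and 100% = wells lacking enzyme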
PAFAH1B2 inh: PAFAH1B2 (human) inhibition; recombinant PAFAH1B2, FP-rhodamine activity probe, fluorescence polarization; P68402; hit rate 1.2% among 340,000; inhibition, % at 3.39 µM; AID 492953;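 active means inhibition above the mean of all tested compounds plus 3 SD, cut at about 24% in these data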;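 further: 0% = enzyme with DMSO and 100% = wells lacking PAFAH1B2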
pPAFAH inh: inhibitors of human plasma PAF acetylhydrolase (pPAFAH); AID 463082; Q13093; recombinant pPAFAH, FP-rhodamine probe fluorescence polarization; inhibition, % at 3.39 µM; hit rate 1.5% among 330,000;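 active means inhibition above the mean inhibition across the screen plus 3 SD, cut at about 25% in these data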;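 further: inhibitors block binding of the rhodamine activity-based probe so polarization drops; 0% = enzyme with DMSO and 100% = wells lacking pPAFAH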
HTRA1 inhibitor: blocks human HTRA1 serine peptidase; recombinant HTRA1, FP-rhodamine activity-based probe, fluorescence polarization; Q92743; hit rate 0.5% among 340,000; inhibition, % at 5.96 µM; AID 504803; in the data active means inhibition above about 36%;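 further: 0% = enzyme with DMSO and 100% = wells lacking enzyme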
Target sequence (Q92743 whole entry, looked up): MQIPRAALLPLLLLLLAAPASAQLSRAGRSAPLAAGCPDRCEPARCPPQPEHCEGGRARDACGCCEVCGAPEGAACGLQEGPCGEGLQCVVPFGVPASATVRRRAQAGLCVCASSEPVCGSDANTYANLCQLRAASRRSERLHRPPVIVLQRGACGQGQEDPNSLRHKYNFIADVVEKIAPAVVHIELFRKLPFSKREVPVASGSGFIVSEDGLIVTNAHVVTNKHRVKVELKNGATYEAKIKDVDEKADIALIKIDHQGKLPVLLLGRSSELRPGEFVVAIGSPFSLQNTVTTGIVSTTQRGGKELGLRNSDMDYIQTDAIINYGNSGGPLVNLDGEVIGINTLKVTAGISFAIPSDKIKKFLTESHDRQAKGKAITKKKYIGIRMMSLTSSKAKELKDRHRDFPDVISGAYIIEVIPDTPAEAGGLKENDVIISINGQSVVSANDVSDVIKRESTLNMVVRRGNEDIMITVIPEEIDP
PAFAH2 FP inh: PAFAH2 (human) inhibition; Q99487; recombinant PAFAH2, FP-rhodamine activity probe, fluorescence polarization; inhibition, % at 3.39 µM; hit rate 0.99% among 340,000;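 active means inhibition above the mean over all tested compounds plus 3 SD, cut at about 30% in these data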;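 further: inhibitors block probe labeling of enzyme so polarization drops; 0% = enzyme with DMSO and 100% = wells lacking PAFAH2 protein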
PAFAH1B3 inh: blocks human PAF acetylhydrolase 1B catalytic subunit 3 | AID 492972 | inhibition, % at 3.39 µM | recombinant PAFAH1B3, FP-rhodamine probe, fluorescence polarization | Q15102 | hit rate 0.28% among 340,000;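 active means inhibition above the screen-wide average of all tested compounds plus 3 SD, cut at about 25% in these data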;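 further: 0% = enzyme with DMSO only and 100% = wells lacking PAFAH1B3 protein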
Target sequence (Q15102 whole entry, looked up): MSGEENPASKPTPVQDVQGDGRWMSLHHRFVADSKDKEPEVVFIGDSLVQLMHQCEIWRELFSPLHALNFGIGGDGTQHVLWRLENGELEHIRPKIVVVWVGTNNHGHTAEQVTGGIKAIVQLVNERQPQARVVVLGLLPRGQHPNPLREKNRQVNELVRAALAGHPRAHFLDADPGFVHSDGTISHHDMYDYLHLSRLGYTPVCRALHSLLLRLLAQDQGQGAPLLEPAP
* = called active by the depositor; nt = not tested or not shown.

SMILES | DAGLB inh | PAFAH1B2 inh | pPAFAH inh | HTRA1 inhibitor | PAFAH2 FP inh | PAFAH1B3 inh
COc1cccc(CN(C)C(=O)COc2ccc(C(=O)c3ccc(Cl)cc3)cc2)c1OC | -8.3 | 2.4 | 28.2* | -25.5 | 4.7 | -2.1
COc1cccc(NC(=O)CN(C)C(=O)COc2ccccc2Cc2ccccc2)c1 | -2.6 | 4.6 | -1.0 | -36.7 | 7.2 | -1.7
O=S(=O)(Nc1ccc(F)cc1)c1ccc(NC(=S)Nc2ccccc2)cc1 | 0.2 | -2.2 | 25.0* | -5.2 | 2.4 | 1.5
Nc1ccc2nc(-c3ccc(-c4nc5ccc(N)cc5[nH]4)cc3)[nH]c2c1 | nt | nt | 18.9 | nt | nt | nt
CN1CCN(CC(=O)Nc2sc3c(c2C(=O)Nc2ccccc2)CCCC3)CC1 | 3.4 | 1.4 | 6.0 | -3.2 | -4.1 | -1.6
CC(=O)C(N=Nc1ccccc1)(Sc1nnc(-c2ccccc2)n1-c1ccccc1)C(=O)Nc1ccccc1 (stereo not drawn) | -20.1 | 26.3* | -0.2 | -55.8 | -10.0 | -5.3
Cc1cccc(NS(=O)(=O)c2cc(C(=O)NCCC3=CCCCC3)ccc2Cl)c1 | -4.2 | 25.2* | 12.2 | -67.2 | 1.6 | -3.0
O=C(CSc1nc2ccccc2s1)Nc1ccc(N2CCOCC2)c(Cl)c1 | -5.8 | 1.7 | 6.6 | -13.7 | 4.1 | 3.0
CC(NC(=O)C12CC3CC(C)(CC(C)(C3)C1)C2)c1ccncc1 (stereo not drawn) | 0.3 | 24.6* | 7.5 | 2.5 | 11.5 | 9.0
COc1ccc(/C=C/C(=O)OCC(=O)NC2CCCC(C)C2C)c(OC)c1 (stereo not drawn) | -4.3 | -1.6 | 29.4* | -5.9 | 76.1* | -1.1
Cc1ccc(C(C)C)c(OCC(=O)NNCC(=O)Nc2cccc(F)c2)c1 | -7.3 | 25.4* | 7.7 | -20.1 | -3.4 | 5.0
Cc1ccc2c(c1C)NC(C(=O)O)C1CC=CC21 (stereo not drawn) | 4.8 | 8.8 | 64.6* | 51.1* | 43.7* | 11.5
CC(Sc1nn(-c2ccc(F)cc2)c(=S)s1)C(=O)c1c(N)n(C)c(=O)n(C)c1=O (stereo not drawn) | -8.7 | 2.8 | 29.8* | 4.6 | 6.6 | 1.4
CN(C)C(=O)c1cc(C(=O)c2ccc(F)cc2C(F)(F)F)c[nH]1 | 0.4 | 5.3 | 29.8* | 3.0 | 1.8 | 5.9
CC1Cc2nc(SCC(=O)NCC3CCCO3)n(-c3ccccc3)c(=O)c2S1 (stereo not drawn) | -1.1 | nt | nt | 15.0 | nt | nt
C[C@H](CO)N1C[C@H](C)[C@@H](CN(C)C(=O)Nc2ccc(C(F)(F)F)cc2)Oc2c(NC(=O)CCC(F)(F)F)cccc2C1=O | 0.6 | 27.6* | 1.1 | -14.5 | -7.2 | -2.4
O=C1CSC(c2ccccc2)N1c1cccnc1 (stereo not drawn) | -1.5 | 5.8 | -5.8 | 10.3 | 0.9 | 7.4
COc1cccc(CSc2nc3sc(C)c(C)c3c(=O)n2Cc2ccco2)c1 | -12.9 | -0.5 | 25.8* | -33.4 | -2.4 | 6.7
COc1ccc(CNC(=O)CCSCc2cccc(F)c2)cc1 | 1.4 | 7.6 | 27.2* | -5.1 | 4.7 | 6.9
COc1cccc(CNC(=O)c2cc(=O)[nH]c3ccc(S(=O)(=O)N4CCOCC4)cc23)c1 | -0.3 | 0.2 | 1.5 | 1.0 | 3.1 | 6.3
CC1=CC(=O)C=C/C1=C(/c1ccc(O)cc1C)c1ccccc1S(=O)(=O)O | 4.0 | 26.3* | 16.6 | -13.1 | -0.9 | 2.4
C=CCC[C@@H](Cc1ccc(F)cc1)C(=O)OC[C@@H](Cc1ccccc1)NC(=O)[C@H](CC=C)CC(=O)NCCO | -1.5 | 3.0 | 6.0 | -7.9 | 11.4 | 9.6
O=c1[nH]cnc2c1c(-c1ccccc1)cn2-c1ccc(Br)cc1 | 0.7 | -2.7 | 27.3* | -9.7 | -0.7 | -0.5
O=C(NN=C1C2CC3CC(C2)CC1C3)c1ccncc1 | 0.0 | 0.6 | 4.5 | -0.5 | 4.3 | 6.4
Cc1occc1-c1nnc(SC(C)C(=O)Nc2ccccc2F)o1 (stereo not drawn) | 0.8 | 8.8 | nt | -0.8 | 4.5 | 8.0
SMILES | DAGLB inh | PAFAH1B2 inh | pPAFAH inh | HTRA1 inhibitor | PAFAH2 FP inh | PAFAH1B3 inh
Cn1cnnc1SCc1ccc(-c2ccc(Br)cc2)o1 | 2.9 | 3.5 | 26.3* | -11.4 | 2.6 | 8.9
O=S(=O)(NC12CC3CC(CC(C3)C1)C2)c1ccc(F)cc1 | -7.4 | 28.3* | 2.6 | -5.8 | 0.2 | 6.2
Cc1ccc(C)c(NC(=O)COC(=O)Cc2ccsc2)c1 | -4.9 | 6.9 | 24.9* | -9.4 | 4.8 | -9.0
CC(=O)NN1C(=O)/C(=C\c2ccc(Br)o2)SC1=S | 2.3 | -3.7 | 27.3* | -14.1 | 2.7 | 0.2
CCOC(=O)N1CCN(C(=O)N2CCOCC2)CC1 | -1.0 | 7.1 | 1.2 | 2.2 | 7.2 | 11.6
CC(NC(=O)COC(=O)c1cc(NS(=O)(=O)c2ccc(Cl)c([N+](=O)[O-])c2)ccc1O)C1CC2CCC1C2 (stereo not drawn) | 5.1 | 21.6 | 28.5* | -40.5 | 25.0 | 4.3
O=C(CN1C(=O)NC2(CCCc3ccccc32)C1=O)c1ccc(Br)cc1 (stereo not drawn) | -0.7 | -1.6 | -2.9 | -20.4 | -1.4 | -1.3
N#Cc1ccsc1NC(=O)CN1C(=O)NC2(CCCC2)C1=O | 2.1 | 2.7 | 26.7* | 8.9 | 16.8 | 8.8
CCOC(=O)c1c(NC(=O)CN2CCN(C(=O)c3ccco3)CC2)sc2c1CCCC2 | -4.8 | 6.6 | 33.6* | -8.6 | 5.7 | -7.7
Cc1cc(C(=O)OCC(=O)Nc2c(Cl)cccc2C(F)(F)F)c(C)o1 | 3.3 | -0.8 | 4.8 | -8.5 | 22.1 | 9.7
Cc1ccc(NC(=O)CN(C)C(=O)c2cccc(S(=O)(=O)N3CCc4ccccc4C3)c2)cc1 | -4.4 | nt | nt | -1.2 | nt | nt
O=S(=O)(NN=Cc1ccc(O)cc1O)c1cc(Cl)c(Cl)cc1Cl | 2.5 | 1.8 | nt | 3.7 | -0.5 | 0.2
Cc1ccc(NC(=O)COC(=O)[C@@H]2CC(O)CN2S(=O)(=O)c2ccc3c(c2)OCCO3)cc1 (stereo partly drawn) | -0.3 | -1.4 | -0.9 | -3.7 | 4.7 | 5.3
Cc1cc(C(=O)N/N=C2\CCCC(=O)C2)c(C)n1-c1ccccc1 | -4.6 | -1.6 | 28.0* | 8.1 | -3.6 | 6.9
COC/C=C/C1=CC2=CC(=O)C(C)(OC(=O)c3cccs3)C(=O)C2=CO1 (stereo not drawn) | nt | nt | 13.4 | nt | nt | nt
O=C(NNc1ccc([N+](=O)[O-])cn1)Nc1ccc(N=Nc2ccccc2)cc1 | 19.0 | 1.1 | nt | 8.2 | 0.8 | 6.5
Cc1ccc(N2CSC3=C(C#N)C(c4cccs4)CC(=O)N3C2)cc1 (stereo not drawn) | 6.7 | 2.6 | 24.7* | -1.9 | 11.9 | 12.2
CCOC(=O)C1=C(C)N(C[C@@H]2CC[C@@H](Cc3ccc(-c4ccccc4)cc3)O2)C(=O)NC1c1ccc(C(F)(F)F)cc1 (stereo partly drawn) | -3.2 | 7.5 | 7.9 | -7.4 | 1.4 | 2.2
O=C(NCCc1ccccc1)c1ccc(NC(=O)C2CCC2)cc1 | -5.2 | 3.1 | nt | -6.7 | 2.5 | -5.7
CN1CCCN(C(=O)CNC(=O)c2ccccc2Br)CC1 | -0.8 | 5.7 | -4.3 | 2.7 | 8.3 | 2.3
COc1ccc2cc(C=O)n(C)c2c1 | -1.4 | 6.3 | 3.1 | -1.7 | 2.0 | 18.4
COc1ccc(NC(=O)N(C)C[C@H]2Oc3ccc(NS(=O)(=O)c4ccc(F)cc4)cc3C(=O)N([C@H](C)CO)C[C@@H]2C)cc1 | -0.8 | 0.7 | 16.7 | -5.1 | 1.6 | -10.3
